Data taken from PubChem BioAssay AID1789 (The Scripps Research Institute Molecular Screening Center, 2009).
Hit rate of the full screen: of about 290,000 compounds, about 2,700 (0.93%) were called active. This excerpt belongs to a sample that is enriched for actives. A number with no mark means an inactive call.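 How the source made its calls: active means inhibition above the screen-wide mean plus 3 SD, computed separately per campaign (cut at about 16% in these data); inactive means the rest.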 Square brackets hold non-standard residues; d marks the D form. Peptide text beside a SMILES is read from it. * marks the point of attachment. PhAc = O=C(Cc1ccccc1)*

system: Heat shock protein HSP 90 (rabbit reticulocyte lysate; luciferase refolding); assay: inhibitors of HSP90 chaperone activity – cell lysate, luminescence, primary screen (AID 1789); conditions: 3 h, at 5.6 µM, stronger effect = higher value;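 further: 0% = DMSO wells and 100% = 60 µM geldanamycin wells; inhibitors lower the luminescence because luciferase stays unfolded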

Structure (SMILES)	inhibition
O=C(Nc1ccccc1Cl)NC1(C(=O)N2CCOCC2)CCCCC1	0.58%
CCOC(=O)N1CCN(C(=O)COCc2cc(-c3ccc4c(c3)OCO4)on2)CC1	-2.54%
CC(C)Cc1nnc(NC(=O)CN2C(=O)NC3(CCCCC3)C2=O)s1	-3.19%
Cc1cccc(N(C)C(=O)CN2C(=O)COc3ccc(S(=O)(=O)N4CCCCCC4)cc32)c1	2.46%
CN(C)c1ccc(C2N(C)C(=O)c3ccccc3N2C)cc1 (configuration not stated)	4.78%
Cc1csc(NC(=O)CSc2nc(=O)cc(N)n2-c2ccc(F)cc2)n1	-4.86%
Cc1nc(COc2cc3oc(=O)cc(C)c3cc2Cl)cs1	1.76%
CC1CN(C(=S)SCC(=O)c2ccccc2)CC(C)O1 (configuration not stated)	1.9%
CC(C)(C)Nc1nc(-c2ccccn2)nc2ccccc12	-0.49%
Cc1nc2ccc(C(=O)N/N=C/c3ccc(O)cc3)cc2[nH]1	1.87%
Cc1nc(-c2ccc([N+](=O)[O-])cc2)c(-c2ccccc2)o1	10.2%
COc1cccc(N(CC(=O)NC2CCCC2)C(=O)Cn2nnc(-c3ccc(C)o3)n2)c1	0.72%
CC(C)C[C@@H](NC(=O)[C@H]1CCCN1C(=O)Cc1ccccc1)C(N)=O (PhAc-[dP]-[dL]-NH2)	-3.77%
Clc1ccc(Nc2nc(-c3cccs3)cs2)nc1	6.93%
Cc1ccc(NC(=S)N(CCCN2CCCC2)Cc2cccn2Cc2ccc(Cl)cc2)cc1	2.82%
C/C(=N\NC(=S)NC1CCCCC1)c1ccc(C)o1	19.9% (active)
Cc1ccc2c(C)c(C(=O)N(C)CCC3CCCCO3)oc2c1C (configuration not stated)	-5.53%
O=C(OCC(=O)c1c[nH]c2ccccc12)c1cccc(O)c1	-4.88%
CCN(C(=O)c1cc([N+](=O)[O-])ccc1NCc1cccnc1)c1ccccc1	-2.39%
CS(=O)(=O)c1sc2nc(-c3ccccc3)cc(-c3ccccc3)c2c1N	0.41%
COC(=O)c1ccc(COc2ccc(C#N)cc2)o1	-2.93%
O=C(/C=C\NCC(=O)c1ccccc1)c1ccccc1	2.9%
O=C(CCN1C(=O)C2C3CCC(C3)C2C1=O)Nc1ccc(Cl)cc1Cl (configuration not stated)	-1.86%
O=C(CN1C(=O)c2ccccc2S1(=O)=O)N1CCc2ccccc21	56.6% (active)
CN1CCN(CCNC(=O)Nc2ccccc2[N+](=O)[O-])CC1	-4.79%

Structure (SMILES)	inhibition
COc1ccc2c(c1)C(NS(=O)(=O)OCC(Cl)(Cl)Cl)CCC2 (configuration not stated)	-3.42%
Cc1c(NC(=O)c2c([N+](=O)[O-])cnn2C)c(=O)n(-c2ccccc2)n1C	0.17%
CCCN1C2CCCC1CC(NC(=O)NC13CC4CC(CC(C4)C1)C3)C2 (configuration not stated)	2.81%
CC(NCc1cccs1)C(=O)Nc1cc(Cl)cc(Cl)c1 (configuration not stated)	3.33%
Cc1ccc(C(=O)COC(=O)c2cccc(N3C(=O)c4c(C)nc5ccccc5c4C3=O)c2)cc1C	21.8% (active)
O=C(O)CSc1c2c(nc3cc(C(=O)Nc4cccc(C(F)(F)F)c4)ccc13)CCCC2	-0.05%
COc1ccc(-c2cn3ccsc3n2)cc1	6.4%
S=c1[nH]c(-c2cccs2)cn1-c1ccccc1	8.66%
COc1ccc(/C=N/Nc2ccccc2C(=O)O)cc1	24.7% (active)
CN(Cc1ccccc1)C(=O)C1CCCN(c2ncnc3c2nc2n3CCCCC2)C1 (configuration not stated)	-4.53%
COc1ccc(-c2onc3ccc(C(C)=O)cc23)cc1	3.03%
CCc1ccc(NC(=O)CCNS(=O)(=O)c2cccs2)cc1	-2.78%
Cc1ccc2nc(/C(C#N)=C\c3ccc(OC(=O)c4cccs4)cc3)[nH]c2c1	30.5% (active)
CC(C)C[C@H](NC(=O)N1CCn2c1nc1ccccc12)C(=O)NC1CC1	-4.43%
COc1ccc(N2CCN(C(=O)c3cn(C)c4ccc(S(=O)(=O)N5CCOCC5)cc4c3=O)CC2)cc1	-3.81%
C=C(C)COc1ccc(-c2ncncc2-c2ccc(OC)cc2)c(O)c1	3.58%
CC(C)(C)OC(=O)c1c(N)n(CCCN2CCCC2=O)c2nc3ccccc3nc12	17.2% (active)
NS(=O)(=O)c1cccc(NC(=O)CSc2nc3ccccc3n2-c2ccccc2)c1	2.1%
COc1ccccc1C(=O)Nc1cccc(C(=O)N2CCOCC2)c1	-1.04%
COc1ccc(C=Nc2cccc3ncccc23)cc1	7.77%
O=c1c2ccccc2nc2n1C1(CCCCC1)Cc1ccccc1-2	4.03%
CC(=O)c1ccc(NC(=O)c2cc(-c3cccs3)on2)cc1	-4.55%
O=C(O)c1ccc(N/N=C/c2ccc3ncccc3c2)cc1	16.2% (active)
COc1cc(SC)ccc1C(=O)NCCOc1ccccc1Cl	3.08%
COc1cc2c(cc1OC)C(c1cccc([N+](=O)[O-])c1)=NCC2	-2.48%

Structure (SMILES)	inhibition
COc1cccc(/C=C2\C=C(c3ccc(C)cc3)OC2=O)c1OC(C)=O	-2.84%
C/C(=N\Nc1nncc2ccccc12)c1ccc(Cl)c([N+](=O)[O-])c1	3.18%
Cc1cc(C(=O)CCl)c(C)n1CC1COc2ccccc2O1 (configuration not stated)	4.06%
COc1ccc(OCc2cccc(C(=O)N3CCCC3)c2)cc1	12.3%
CN(CC1CCCN(CCc2cccc(C(F)(F)F)c2)C1)C(=O)c1ccc2nc[nH]c2c1 (configuration not stated)	-5.74%
CCc1ccc2oc(-c3ccc(N)cc3)nc2c1	26.4% (active)
COc1ccc(Cc2nnc(NC(=O)c3ccc(OC)cc3OC)s2)cc1	-0.32%
COCC1CCN(C(=O)CCc2nnc(C3(c4ccc(Cl)cc4)CCC3)o2)C1 (configuration not stated)	-3.96%
CCOC(=O)C1CCN(Cc2c(C(=O)N3CCOCC3)nc3c(C)cccn23)CC1	13.2%
Cc1ccc(-c2csc(N3CCN(c4cc5c(cc4Cl)nc(-c4ccncc4)n5CCOCCO)CC3)n2)cc1	0.37%
COCc1nnc(NC(=O)c2ccc3c(c2)OCO3)s1	-2.47%
COc1ccc(-c2cn3ccc(C)cc3n2)cc1	61.9% (active)
Cc1cnc(NC(=O)c2ccccn2)s1	21% (active)
Clc1cccc(N=C2NN=C(c3ccc4c(c3)OCCO4)CS2)c1	38.8% (active)
CCOC(=O)c1c(C)[nH]c2c1-c1ccccc1C(=O)C2=O	-1.61%
CCOC(=O)C1CCN(S(=O)(=O)c2c(C)noc2C)CC1	-1.41%
Fc1ccccc1/C=C1\CCCC2=C1Nc1ncnn1C2c1ccccc1F (configuration not stated)	5.24%
Cn1c(=O)c2c(SCC(=O)NCC3CCCO3)nc(CC(C)(C)C)nc2n(C)c1=O (configuration not stated)	-3.22%
Cc1ccc2c(cnn2C(=O)CCC(=O)NC2CCCC2)c1	-3.9%
Cc1ccc(-n2cc3ccc([N+](=O)[O-])cc3n2)cc1	9.46%
O=C(Nc1cccc(S(=O)(=O)Nc2ccc(Cl)cc2)c1)c1ccc2c(c1)OCCO2	-6.31%
COc1cc(SC)ccc1C(=O)Nc1nc(C)cs1	82.5% (active)
COc1ccc(/C(C)=N\NC(=O)c2ccc(-c3ccccc3)cc2)c(F)c1	-2.33%
COc1ccc(-n2ncc3c2CC(C)(C)CC3NC(=O)CCc2c(C)nn(C)c2C)cc1 (configuration not stated)	-4.92%
CC1Cn2c(nnc2-c2cccs2)S1 (configuration not stated)	27.3% (active)

Structure (SMILES)	inhibition
COc1ccc(C(=O)n2nc(C)c(Br)c2C)cc1OC	4.92%
O=C1CCC([N+](=O)[O-])C(c2ccccc2Br)N1 (configuration not stated)	78.7% (active)
COc1cccc(C(=O)N/N=C(\C)c2cccc(NC(=O)c3ccc(F)cc3)c2)c1OC	-0.84%
O=C(NCc1ccco1)/C(=C\c1cccc([N+](=O)[O-])c1)NC(=O)c1ccco1	-0.13%
CC(NCC(=O)Nc1cc(Cl)cc(Cl)c1)c1ccccc1 (configuration not stated)	10.2%
O=C(OCc1ccc(-c2ccccc2)cc1)c1cccc(O)c1	18.4% (active)
CCCCNC(=O)Nc1c(C)cc(SC#N)cc1C	36.7% (active)
COc1cccc(C(=O)NNC(=O)/C=C/c2ccccc2)c1	-8.89%
CC(C)CC[n+]1ccn(C2=C([O-])c3ccccc3C(=O)/C2=N\S(=O)(=O)c2ccccc2)c1	6.11%
OC(c1nc2ccccc2[nH]1)C(O)C(O)C(O)c1nc2ccccc2[nH]1 (configuration not stated)	-0.14%
O=c1ccc(-c2ccc(S(=O)(=O)Nc3ccccc3)o2)n[nH]1	-6.52%
Cc1csc(SCC(=O)Nc2sccc2C#N)n1	17.4% (active)
COc1ccc(C(=O)Nc2ccccc2C(=O)NCc2ccco2)cc1	-2.57%
Cn1cc([N+](=O)[O-])c(C(=O)Nc2cnn(Cc3ccc(F)cc3)c2)n1	-0.28%
COc1ccc(-c2nc3cc([N+](=O)[O-])ccc3o2)cc1OC	1.87%
COCCN(C(=O)CCC(=O)Nc1nccs1)C(C(=O)NCCC(C)C)c1ccc(F)cc1 (configuration not stated)	2.45%
Nc1nnnn1/N=C/c1cccc(Br)c1	-1.72%
Oc1c(Cl)cc(Cl)cc1/C=N/c1ncn[nH]1	-0.17%
COc1ccc(NC(=O)CSc2nc(C)cs2)cc1	-1.43%
O=C(OCCN=C1NS(=O)(=O)c2ccccc21)c1cccc([N+](=O)[O-])c1	-0.96%
CCCCOCCCNC(=O)c1ccccc1OCC	29.5% (active)
O=C(CCc1nc2ccccc2c(=O)[nH]1)OCC(=O)c1cccc(Cl)c1	-0.45%
